Screens (PubChem)
Rows were chosen to be rich in hits. Some 2.3% of all compounds tested hit in one or more screens of this group.
HIF-2a block – inhibitors of HIF-2a. 786-0 RCC cells HIF-2a reporter, luciferase luminescence, overnight. inhibition, % at 18.8 µM. 0.72% of 360,000 active;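 active = inhibition of the luminescence signal of 40% or more relative to plate controls, in a single-dose primary screen at 18.75 µM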
hiPSC survival – enhancers of human iPSC single-cell survival. hiPSC single-cell survival, ATPlite luminescence; 100% = ROCK inhibitor wells, 0% = DMSO. survival enhancement, % at 20 µM. 0.044% of 360,000 active. AID 602274; in the data active = survival enhancement above about 18%;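 also: cells exposed to compounds for 16 hours before the ATP read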
KKLEB tox – reduces viability of KKLEB cystic fibrosis airway cells; KKLEB CF airway cells viability, ATPlite luminescence, overnight; stronger effect = lower value; cells stimulated with P. aeruginosa culture filtrate; activity change (cytotoxicity), % at 5 µM; 0.36% of 360,000 active;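 active = corrected activity change at or below -50% at 5 µM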
CF NFkB inh – cystic fibrosis NF-kB activation inhibition; KKLEB NF-kB-GFP reporter, PAF-induced, GFP fluorescence overnight; inhibition, % at 5 µM; 0.86% of 360,000 active; AID 588850;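 active = at least 50% inhibition at 5 µM, scaled per plate between neutral and stimulator controls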;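 also: PAF is a Pseudomonas aeruginosa culture filtrate used as stimulus; plate controls were PAF-stimulated DMSO wells for no effect and unstimulated DMSO wells for full effect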
LGR2 antag – inhibitors of bursicon-induced Drosophila LGR2 receptor cAMP signaling. 0.35% of 380,000 active. inhibition, % at 9.99 µM. AID 720647. HEK293 LGR2, CRE-luciferase, bursicon-stimulated, 4 h;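 active = drop in luminescence signal, shown as inhibition above about 50% in the replicate tests, limit read from the data, passing the limit was not always enough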;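 also: agonist challenge used bursicon conditioned medium at about half maximal strength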
TWEAK-Fn14 inh – blocks TWEAK-Fn14 interaction in a reporter cell assay; TWEAK-stimulated Fn14 reporter cells, luciferase luminescence, 8 h; inhibition, % at 10 µM; 2% of 360,000 active; in the data active = inhibition above about 50%
An asterisk follows results filed as active; nt = no result given.

SMILES	HIF-2a block	hiPSC survival	KKLEB tox	CF NFkB inh	LGR2 antag	TWEAK-Fn14 inh
COc1ccccc1CNC(=O)c1oc2ccc(S(=O)(=O)N3CCOCC3)cc2c1C	8.1	-0.1	-29.0	24.5	6.9	52.1*
CS(=O)(=O)c1sc(C#N)c2c1C(=O)CC(c1ccccc1)C2 (configuration not stated)	95.3*	2.5	-38.2	81.4*	58.0*	64.3*
C[C@H](CO)N1C[C@H](C)[C@@H](CN(C)Cc2ccc(C(F)(F)F)cc2)OCCCC[C@H](C)Oc2ccc(NC(=O)NC3CCCCC3)cc2C1=O	nt	nt	nt	nt	-1.2	nt
COc1cccc(CC(=O)OCC(=O)NCCc2ccc(F)cc2)c1	6.6	-0.1	-1.5	-12.5	-8.2	53.8*
O=C(CCN1C(=O)/C(=C\c2ccccc2Cl)SC1=S)N1CCN(c2ccccc2)CC1	59.5*	-5.9	7.7	3.9	nt	38.5
CCN(Cc1ccc2c(c1)OCO2)C(=O)/C=C/c1cccc(Br)c1	-80.9	-0.5	-11.6	3.3	-9.9	-33.4
CCCNC(=O)Nc1ccc2c(c1)OC[C@@H](C)N(Cc1ccc(-c3ccccn3)cc1)C[C@@H](C)[C@@H](OC)CN(C)C2=O	nt	nt	nt	nt	-0.1	nt
COCC(=O)N1[C@@H](CO)[C@@H](c2ccccc2)C12CN(C(=O)Nc1ccccc1F)C2	nt	nt	nt	nt	-32.5	nt
CCOc1ccc(N(CC(=O)NC2CC3CCC2C3)S(=O)(=O)c2ccccc2)cc1 (configuration not stated)	5.6	-0.6	-9.1	16.2	15.4	56.2*
CC1CCc2nc(NC(=O)Cc3cccs3)sc2C1 (configuration not stated)	-290.1	1.2	-8.3	16.6	nt	-22.8
Nc1ccc(NC(=O)c2ccccc2)c2c1C(=O)c1ccccc1C2=O	2.6	-3.2	-53.2*	61.3*	nt	-13.7
CC(C)(C)OC(=O)NCc1ccc(NC(=O)c2nc[nH]c2C(=O)NCCN(CCNC(=O)c2[nH]cnc2C(=O)Nc2ccc(CNC(=O)OC(C)(C)C)cc2)CCNC(=O)c2[nH]cnc2C(=O)Nc2ccc(CNC(=O)OC(C)(C)C)cc2)cc1	15.0	-0.2	3.2	-25.4	6.0	-27.8
O=C(Nc1cccc(S(=O)(=O)N2CCCC2)c1)c1ccc2c(=O)n3c(nc2c1)CCCCC3	-3.4	0.4	11.5	7.3	-0.5	56.5*
CCCNC(=O)N(C)C[C@H]1Oc2ncc(-c3ccncc3)cc2C(=O)N([C@@H](C)CO)C[C@@H]1C	nt	nt	nt	nt	0.6	nt
O=C(c1ccncc1)N1CC2(C1)[C@H](c1ccccc1)[C@@H](CO)N2Cc1ccccn1	nt	nt	nt	nt	-25.5	nt
CCCNC(=O)N1CCC2(CC1)CN(C(C)=O)[C@H](CO)c1[nH]c3cc(OC)ccc3c12	nt	nt	nt	nt	11.6	nt
COCC(=O)Nc1ccc2c(c1)OC[C@H](C)N(CC1CC1)C[C@@H](C)[C@H](OC)CN(C)C2=O	nt	nt	nt	nt	14.8	nt
O=C(Nc1ccc(NC(=O)C2CC2)nc1)c1ccccn1	-22.8	-5.2	8.4	1.7	nt	61.5*
CCCc1ccc(C(C)NC(=O)c2cnccn2)cc1 (configuration not stated)	-2.2	-3.1	-7.3	-3.4	nt	85.1*
Cc1nn(Cc2ccc(Cl)c(Cl)c2)c(C)c1NC(=O)c1sc2ccccc2c1Cl	17.8	0.5	-24.7	11.7	nt	58.4*
Cc1cc(C)n(-c2ccc(C(=O)Nc3cccc(S(=O)(=O)N(C)C)c3)cc2)n1	-3.2	2.7	-2.2	2.0	-10.2	36.9
Cc1cc2ncc(-c3ncc(C(F)(F)F)cc3Cl)cn2n1	-30.0	-4.1	6.4	2.8	nt	83.8*
O=C(C[C@@H]1C=C[C@H](NC(=O)NC2CCCCC2)[C@H](CO)O1)NCc1ccc(Cl)cc1	nt	nt	nt	nt	4.6	nt
C=CCC[C@H](Cc1ccc(F)cc1)C(=O)OC[C@@H](Cc1c[nH]c2ccccc12)NC(=O)[C@@H](CC=C)CC(=O)N(CCO)Cc1ccccc1	21.3	-1.7	-4.4	38.1	28.3	49.5
CC(=O)c1c(C)[nH]c(C(=O)O)c1C	17.4	1.5	4.8	14.3	16.9	12.6
COc1cccc(CN(C)C(=O)c2ccc(OCC(=O)Nc3cccc(C(F)(F)F)c3)c(OC)c2)c1	-17.9	0.0	-8.1	-10.0	9.5	60.5*
COc1ccc(/C(N)=N/OC(=O)CN(C)S(=O)(=O)c2ccc(C)cc2)cc1	7.7	1.0	1.3	-1.8	8.5	68.3*
O=C(Nc1ccccc1)N1C[C@H]2[C@@H](c3ccccc31)[C@@H](CO)N2C(=O)c1ccccc1F	nt	nt	nt	nt	8.2	nt
O=C(O)c1ncc(-c2ccccc2)cn1	-0.8	1.1	-11.6	10.4	nt	0.6
